# Out of some 1,500 compounds screened, about 890 (59%) were called active.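 How the source made its calls: active means inhibition of the choline-evoked signal at any tested dose together with a fitted dose-response curve; inactive means no inhibition at any dose or no curve.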 The set was probably picked from earlier hits. A selection follows. Where a call stands in place of a potency, no number is given. Potency and affinity values are given separately.
# Biological target: High affinity choline transporter 1 (Homo sapiens) (UniProt Q9GZV3)
# Test: human choline transporter blockers, potency – cell-based, 5-point CRC, membrane potential dye, dose response (AID 504840)
# Settings: HEK293-CHT, choline-induced depolarization, CHT with LV-to-AA double alanine mutation; series mostly up to 37 µM
# Chain of High affinity choline transporter 1 (Homo sapiens) (Q9GZV3 whole entry, looked up): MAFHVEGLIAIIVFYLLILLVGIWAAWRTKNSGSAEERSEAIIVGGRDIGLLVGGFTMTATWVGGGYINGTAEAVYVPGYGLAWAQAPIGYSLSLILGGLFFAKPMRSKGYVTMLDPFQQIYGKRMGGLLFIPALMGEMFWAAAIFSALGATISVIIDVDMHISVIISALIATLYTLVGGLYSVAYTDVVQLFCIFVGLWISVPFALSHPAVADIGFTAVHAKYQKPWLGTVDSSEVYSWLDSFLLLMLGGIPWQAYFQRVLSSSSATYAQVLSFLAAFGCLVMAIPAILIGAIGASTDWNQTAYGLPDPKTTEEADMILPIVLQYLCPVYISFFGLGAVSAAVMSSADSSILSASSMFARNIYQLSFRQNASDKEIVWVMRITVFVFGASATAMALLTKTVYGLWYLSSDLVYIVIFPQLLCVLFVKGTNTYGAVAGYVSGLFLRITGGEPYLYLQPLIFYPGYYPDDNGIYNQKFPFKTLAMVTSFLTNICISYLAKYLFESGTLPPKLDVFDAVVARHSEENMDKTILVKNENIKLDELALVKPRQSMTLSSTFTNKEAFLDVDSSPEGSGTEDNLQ
row,SMILES,outcome
1,C/C(=N\NC(=O)c1ccccc1O)C1C(=O)c2ccccc2C1=O,inactive
2,COC(=O)C1CN(C(=O)C(C)Oc2ccccc2Cl)c2ccccc2O1 (stereo unspecified),inactive
3,CC(NC(=O)Cn1nc(-c2ccccc2)c2ccccc2c1=O)c1ccccc1 (stereo unspecified),inactive
4,O=c1c2cc(Br)ccc2nc(-c2cccc(C(F)(F)F)c2)n1O,inactive
5,CCn1c(SCC(=O)N=Nc2c(O)[nH]c3ccccc23)nc2ccccc21,inactive
6,OC(CNCC#Cc1ccccc1)c1ccccc1 (stereo unspecified),inactive
7,O=C(Nc1cc(F)ccc1F)C1CCCN(c2ncnc3c2nc2n3CCCCC2)C1 (stereo unspecified),inactive
8,Cc1ccc(N2CCN(C(=O)C3CCCN(c4ncnc5c4nc4n5CCCCC4)C3)CC2)c(C)c1 (stereo unspecified),inactive
9,O=C(C1CCCN(c2ncnc3c2nc2n3CCCCC2)C1)N1CCN(c2cccc(Cl)c2)CC1 (stereo unspecified),inactive
10,COc1ccc(Cl)cc1NC(=O)C1CCCN(c2ncnc3c2nc2n3CCCCC2)C1 (stereo unspecified),inactive
11,O=C(c1cccs1)C1C(c2ccc(Br)cc2)NC(=S)NC1(O)C(F)(F)F (stereo unspecified),inactive
12,COc1ccc(Cl)c2sc(N(CCN(C)C)C(=O)c3ccc4c(c3)OCCO4)nc12,inactive
13,Cc1[nH]n(-c2ccccc2)c(=O)c1N=Nc1c(O)cc(S(=O)(=O)N(C)C)c2ccccc12,inactive
14,COc1cccc(N2CCN(c3ncnc4c3[nH]c3ccc(F)cc34)CC2C)c1 (stereo unspecified),inactive
15,COCCNc1c2c(nc3c(-c4ccccc4)c(C)nn13)CCCC2,inactive
16,CN1CCN(Cc2ccc(Sc3ccc(Cl)cc3)c([N+](=O)[O-])c2)CC1,inactive
17,CCOC(=O)N1CCN(C(=O)CCCn2c(=S)[nH]c3ccc(Br)cc3c2=O)CC1,inactive
18,CC1=NN(C(=O)c2ccc(Br)cc2)C(O)(C(F)(F)OC(F)(F)F)C1 (stereo unspecified),inactive
19,O=C(Nc1ccccc1O)c1ccccc1O,inactive
20,CCc1nc(NCc2ccccn2)c2oc3ccccc3c2n1,inactive
21,O=C1c2ccccc2C(=O)c2c(Nc3ccc(CCO)cc3)ccc(O)c21,inactive
22,COc1cc(C(CCN2CCCC(C)C2)c2c(OC)cc(OC)c3c(-c4ccccc4)cc(=O)oc23)cc(OC)c1OC (stereo unspecified),inactive

row,SMILES,outcome
1,O=C(CCCSc1nc2ccccc2[nH]1)N1CCN(c2ccccc2)CC1,inactive
2,Cc1cc(C)nc(SCc2cc(=O)c(OC(=O)c3ccc(S(=O)(=O)N4CCCC4)cc3)co2)n1,inactive
3,CN1CCN(c2ccc(S(=O)(=O)N3CCCCC3)cc2NC(=O)CSCc2ccccc2)CC1,inactive
4,CC(C)[C@H](NC(=O)c1ccccc1)C(=O)OCC(=O)c1ccc2c(c1)NC(=O)CO2,inactive
5,O=C(CCl)N(c1ccc(Cl)cc1)c1c[nH]c2ccccc12,inactive
6,O=C(Nc1cc([N+](=O)[O-])ccc1O)c1cccc([N+](=O)[O-])c1,inactive
7,Oc1ccc(-c2nc(-c3ccc(O)c(O)c3)cs2)cc1,inactive
8,Cc1cccc2sc(N(CCCN(C)C)C(=O)c3ccc(Cl)s3)nc12,inactive
9,Cc1oc(C(=O)O)cc1COc1ccc2c3c(c(=O)oc2c1C)CCC3,inactive
10,O=[N+]([O-])c1ccc(O)c(/C=N/NC2=NS(=O)(=O)c3ccccc32)c1,inactive
11,c1cc(Nc2ncnc3sccc23)cc(-c2nnc3n2CCCCC3)c1,inactive
12,O=c1c2cc(NC(=S)NC3CCCCC3)ccc2nc2n1CCCCC2,inactive
13,CCCn1c(=O)c2c(nc3n2CCCN3CCc2ccc(OC)c(OC)c2)n(C)c1=O,inactive
14,O=C(NNc1ccc(C(F)(F)F)cc1[N+](=O)[O-])c1ccc(NS(=O)(=O)c2ccc(F)cc2)cc1,inactive
15,O=C(NNc1nc(-c2ccccc2)cs1)c1ccc(F)cc1,inactive
16,O=C(NCc1nc(-c2ccccc2)cs1)c1ccccc1,inactive
17,C=CCNC(=O)c1onc(CSc2ccc(C(C)C)cc2)c1C(=O)O,inactive
18,CC(=O)C(Sc1nn(C)c(=S)s1)C(=O)Nc1ccccc1 (stereo unspecified),inactive
19,CN1CCN(CCOCCOc2ccc(Br)cc2Cl)CC1,inactive
20,CCOc1cc(/C=C2\N=C(SC)SC2=O)cc([N+](=O)[O-])c1OC(C)=O,inactive
21,COC(=O)C(C)Sc1nc2c(c(=O)[nH]c(=O)n2C)n1CCC(C)C (stereo unspecified),inactive
22,O=C(Nc1nc(-c2ccccc2)cs1)c1ccc(=O)[nH]c1,inactive

row,SMILES,outcome
1,O=S(=O)(Nc1nc(-c2ccccc2)cs1)c1cccc(C(F)(F)F)c1,inactive
2,N#Cc1ccc(C2=NC(C(F)(F)F)(C(F)(F)F)c3c(n(Cc4ccco4)c(=O)[nH]c3=O)N2)cc1,inactive
3,O=C(Nc1ccc(S(=O)(=O)NC2=NCCCCC2)cc1)C1COc2ccccc2O1 (stereo unspecified),inactive
4,O=C(CC1C(=O)NCCN1C(=O)Nc1ccccc1)Nc1cc(Cl)cc(Cl)c1 (stereo unspecified),inactive
5,CCCCc1cc(=O)oc2cc(O)cc(O)c12,inactive
6,CN1CCN(CC(=O)Nc2nc(-c3c[nH]c4ccccc34)cs2)CC1,inactive
7,Nc1cc(N2CCCCCC2)c2nonc2c1[N+](=O)[O-],inactive
8,O=C(NNc1ccc([N+](=O)[O-])cc1[N+](=O)[O-])c1ccco1,inactive
9,COc1ccc2c(c1)c(C(O)CN1CCC(Cc3ccccc3)CC1)c(C)n2C (stereo unspecified),inactive
10,CC1(C)c2cc(Cl)ccc2-n2c1cc(O)c(-c1ccccc1)c2=O,inactive
11,CCCCCn1c(CCNC(=O)CCC)nc2ccccc21,inactive
12,CCOC(=O)c1c(CCl)nc2ccccc2c1C,inactive
13,Cc1occc1C(=O)NNC(=S)NC(=O)COc1ccc(Cl)cc1Cl,inactive
14,Cc1occc1C(=O)NNS(=O)(=O)c1ccc([N+](=O)[O-])cc1,inactive
15,O=C(O)c1ccccc1-c1ccccc1C(=O)Nc1ccc(-c2nc3cc(Cl)ccc3o2)cc1,inactive
16,Cc1cccc(N2CCN(C(=O)C3CCN(c4ncnc5c4nc4n5CCCCC4)CC3)CC2C)c1 (stereo unspecified),inactive
17,CCn1c(SCC(=O)c2ccccc2)nnc1-c1cccs1,inactive
18,CCC(Sc1nnc(-c2ccc(C)c(Cl)c2)n1CC)C(=O)Nc1nccs1 (stereo unspecified),inactive
19,Cc1c(O)ccc(/C(Cc2ccc3ccccc3n2)=N\N)c1O,inactive
20,C=CCNc1nc(SCC=C)nc2ccsc12,inactive
21,N#C/C(=C(/O)CCl)c1nc(-c2ccccc2)cs1,inactive
22,O=C(c1cccc(Oc2ccc([N+](=O)[O-])cc2Cl)c1)N1CCCCC1,inactive

row,SMILES,outcome
1,COc1ccc(Nc2nc3ccccc3n2C)cc1,inactive
2,S=C(NCc1ccccn1)Nc1ccc(Cl)cc1Cl,inactive
3,O=C(Nc1ccc(Br)cc1Cl)Nn1cnnc1,inactive
4,COc1ccc(CN(C(=O)c2ccc3c(c2)OCCO3)C(C(=O)NC2CCCCC2)c2ccc3ncccc3c2)cc1 (stereo unspecified),inactive
5,COc1ccc(CN(C(=O)c2cccs2)C(C(=O)NC2CCCCC2)c2ccc3ncccc3c2)cc1 (stereo unspecified),inactive
6,O=C(NC1CCCCC1)C(c1ccc2ncccc2c1)N(Cc1ccc(F)cc1)C(=O)c1ccc2c(c1)OCCO2 (stereo unspecified),inactive
7,O=C(NCCc1ccc2c(c1)OCCO2)c1cc2ccccc2o1,inactive
8,NC1=NC2(CCCCCC2)n2c(nc3ccccc32)N1,inactive
9,Cc1ccc(-c2csc3ncn(CC#N)c(=O)c23)cc1,inactive
10,CC1=C(C(=O)Nc2cccc(C(=O)NC3CCCC(C)C3C)c2)SCCO1 (stereo unspecified),inactive
11,Cc1ccc(NNC(=O)c2cccs2)cc1Cl,inactive
12,Cc1ccc(Nc2cc(C(=O)NCCCN3CCOCC3)c3ccccc3n2)cc1C,inactive
13,CCNc1nc2[nH]c(=O)c3c(c2s1)OC(N)=C(C#N)C3c1ccc(C)cc1 (stereo unspecified),inactive
14,Cc1noc(C)c1COC(=O)c1ccc(F)c(S(=O)(=O)N2CCCCC2)c1,inactive
15,CCc1nnc(NC(=O)c2cc(S(=O)(=O)N(CC)CC)ccc2Cl)s1,inactive
16,CC[N+]1(CC)CC2=Cc3c(ccc4ccccc34)CC2C1 (stereo unspecified),inactive
17,O=C(CN1CCN(Cc2ccc(Cl)cc2)CC1)N1CCc2ccccc21,inactive
18,Cc1ccc(-c2noc(CNc3ccccc3)n2)cc1,inactive
19,CCc1ccc(NCc2nc(-c3ccccc3)no2)cc1,inactive
20,O=C(CCCN1C(=O)CSc2ncccc21)N1CCN(c2cccc(C(F)(F)F)c2)CC1,inactive
21,COC(=O)c1ccc(C(=O)N2CCCC(Nc3ccc(C(C)C)cc3)C2)nc1 (stereo unspecified),inactive
22,CC(C)c1cc(C(=O)N2CCCC(CCC(=O)N3CCN(c4ccccn4)CC3)C2)no1 (stereo unspecified),inactive

row,SMILES,outcome
1,CCN(Cc1ccncc1)C(=O)c1cc(COc2c(C)cccc2C)on1,inactive
2,O=C(c1cc(COc2ccc(F)cc2Cl)on1)N1CCC(c2ccncc2)CC1,inactive
3,CC(C)n1cnc2c(N(C)c3cccc(Cl)c3)nc(N(CCO)CCO)nc21,inactive
4,N#C/C(=N\Nc1ccc([N+](=O)[O-])cc1)C(N)=S,inactive
5,N#C/C(=N\Nc1ccc(F)cc1)C(=O)C1CC1,inactive
6,CC(NC(=O)C1c2ccccc2Oc2ccccc21)C1CCCO1 (stereo unspecified),inactive
7,CN(Cc1ccccc1)c1ccc(C(CC(N)=O)NC(=O)c2ccc(Br)cc2)cc1[N+](=O)[O-] (stereo unspecified),inactive
8,O=C(O)c1ccc(N2C(=O)CSC2=S)cc1,inactive
9,Cc1ccc(Cl)cc1N1CCN(C(=O)Cc2c(C(=O)O)[nH]c3ccc(Cl)cc23)CC1,inactive
10,O=C(CCC(=O)N1CCN(c2ccccc2F)CC1)N1CCN(c2ccc(F)cc2)CC1,inactive
11,CCC(=O)Nc1cc(Cl)ccc1N1CCN(C(=O)CC)CC1,inactive
12,NC(N)=N/N=C/c1ccc(Cl)c(Cl)c1,inactive
13,O=C1OCCC1Sc1nc(-c2ccccc2)cs1 (stereo unspecified),inactive
14,Cc1csc(C(C#N)C(=O)c2cc3ccccc3o2)n1 (stereo unspecified),inactive
15,CC(C)n1c(=S)[nH]c2cc(C(F)(F)F)ccc21,inactive
16,CCCCNS(=O)(=O)c1ccc(NC(=O)c2c(-c3ccccc3Cl)noc2C)cc1,inactive
17,Cc1noc(NC(=O)c2c(-c3c(Cl)cccc3Cl)noc2C)c1[N+](=O)[O-],inactive
18,Cc1cc(C)cc(OCC(O)CN2CCC(CN3C(=O)c4cccc5cccc(c45)C3=O)CC2)c1 (stereo unspecified),inactive

# — PubChem BioAssay AID504840 (Johns Hopkins Ion Channel Center, 2011)
